# Among all 2,000 compounds or so, about 15 (0.8%) showed an effect of 50% or more. This excerpt belongs to a sample that is enriched for strong results.
# System: Balamuthia mandrillaris (ATCC PRA-291) trophozoites, axenic culture
# Assay: primary screen, percent inhibition; higher = more effect of the substance;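 note: 0% = vehicle wells and 100% = lysate wells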
# Details: 20 µM
# Experimental: Screening of a clinically approved library of compounds, compiled by the Small Molecule Discovery Center (SMDC) at the UCSF, was completed at 20 µM in 0.2% DMSO. All 2,177 drugs in the library were stored as 10 mM stocks dissolved in 100% DMSO (Sigma-Aldrich) at −20°C. B. mandrillaris amoebae were resuspended in axenic medium and distributed into opaque 384-well plates (Corning) at a density of 3,000 amoebae per well using a BioMek NX liquid handler. Negative-control wells were treated with vehicle only (0.2% DMSO in axenic medium), and positive-control wells simulating total destruction of amoebae were seeded with amoeba lysate generated by 3 consecutive freeze-thaw cycles. Following 72 h of incubation, 30 µl of CellTiter Glo reagent (CTG; Promega) was added to each well. The luminescence was measured with a Promega GloMax-Multi+ plate reader at 2, 4, and 8 h after CTG addition. […] The B-score, representing a plate-based statistical approach for correcting row, column, and edge effects, was also calculated for each compound in the library (75).
row,SMILES,% Inhibition [%]
1,CNCCCC12CCC(c3ccccc31)c1ccccc12,15.2
2,Cn1c(=O)c2nc[nH]c2n(C)c1=O [88704-L9],8.85
3,CCC(=O)OCC(=O)[C@@]1(OC(=O)CC)[C@H](C)CC2C3C([C@@H](O)C[C@@]21C)[C@@]1(C)C=CC(=O)C=C1C[C@H]3Cl (stereo partly drawn),13.3
4,COCc1c(C(C)C)nc(C(C)C)c(/C=C/[C@@H](O)C[C@@H](O)CC(=O)O)c1-c1ccc(F)cc1,66.1
5,CC(=O)S[C@@H]1CC2=CC(=O)CC[C@]2(C)[C@H]2CC[C@@]3(C)[C@@H](CC[C@@]34CCC(=O)O4)C12 (stereo partly drawn),28
6,C[N+]1(C)[C@H]2CC(OC(=O)[C@H](CO)c3ccccc3)C[C@H]1C1OC12 (stereo partly drawn),14.3
7,CC1(C)S[C@@H]2[C@H](NC(=O)[C@H](NC(=O)N3CCN(S(C)(=O)=O)C3=O)c3ccccc3)C(=O)N2[C@H]1C(=O)O,18.9
8,CC1(C)O[C@]2(C)CC[C@H]1CC2,17.9
9,Cc1nnc(SCC2=C(C(=O)O)N3C(=O)[C@@H](NC(=O)Cn4cnnn4)[C@H]3SC2)s1,10.9
10,CC(=O)[C@H]1CC[C@H]2[C@@H]3CC=C4C[C@@H](OC(=O)CCC(=O)O)CC[C@]4(C)[C@H]3CC[C@]12C,-6.88
11,COc1cc(N)c(Cl)cc1C(=O)N[C@@H]1CCN(CCCOc2ccc(F)cc2)C[C@@H]1OC,1.93
12,Cc1ccc(-c2cc(C(F)(F)F)nn2-c2ccc(S(N)(=O)=O)cc2)cc1,20.5
13,CN(C)CCC[C@@]1(c2ccc(F)cc2)OCc2cc(C#N)ccc21 [131042-L5],29.1
14,O=C(O)P(=O)(O)O,19.1
15,O=C(O)C[C@H](O)C[C@H](O)/C=C/c1c(C2CC2)nc2ccccc2c1-c1ccc(F)cc1,15.5
16,CO[C@@H]1[C@@H](OC(N)=O)[C@@H](O)[C@H](Oc2ccc3c(O)c(NC(=O)c4ccc(O)c(CC=C(C)C)c4)c(=O)oc3c2C)OC1(C)C,9.7
17,C1CCN2C[C@@H]3C[C@H](CN4CCCC[C@@H]34)[C@H]2C1,-35.5
18,Cc1cc2c(cc1S(N)(=O)=O)S(=O)(=O)CCC2,25.8
19,CCNC(=O)CCC/C=C\C[C@@H]1[C@@H](/C=C/[C@@H](O)CCc2ccccc2)[C@H](O)C[C@@H]1O,22.9
20,NC(=O)C1(N2CCCCC2)CCN(CCCC(=O)c2ccc(F)cc2)CC1,18.8
21,CC(CC(C(N)=O)(c1ccccc1)c1ccccc1)N(C)C (stereo not drawn),14.2
22,CNCCC[C@]12CC[C@H](c3ccccc31)c1ccccc12,23.8
23,C[C@]12C=CC(=O)C=C1CCC1C2[C@@H](O)C[C@@]2(C)C1CC[C@]2(O)C(=O)COP(=O)(O)O (stereo partly drawn),5.73
24,CCN(CC)CCOC(=O)C(Cc1cccc2ccccc12)CC1CCCO1 (stereo not drawn),24.5
25,Clc1ccccc1CN1CCc2sccc2C1,30.2
26,CCC(COC(=O)c1cc(OC)c(OC)c(OC)c1)(c1ccccc1)N(C)C (stereo not drawn),17.5

row,SMILES,% Inhibition [%]
1,Nc1nc(O)ncc1F,15.6
2,C=CC1=C(C(=O)O)N2C(=O)[C@@H](NC(=O)/C(=N\OCC(=O)O)c3csc(N)n3)[C@H]2SC1,6.01
3,O=S(=O)(O)CCS,8.32
4,O=C(Nc1ccccc1)OCC(CN1CCCCC1)OC(=O)Nc1ccccc1 (stereo not drawn),9.34
5,CC[C@@]1(O)C(=O)OCc2c1cc1n(c2=O)Cc2cc3c([N+](=O)[O-])cccc3nc2-1,-33
6,CC[C@@H](C(N)=O)N1CCCC1=O,13.9
7,Cc1cc(N)c2ccccc2[n+]1CCCCCCCCCC[n+]1c(C)cc(N)c2ccccc21,69
8,CC(C)/N=C(N)/N=C(\N)Nc1ccc(Cl)cc1 [131550-L2],9.42
9,CCN[C@@H](C)Cc1cccc(C(F)(F)F)c1,20.1
10,O=C(O)CCCO,19
11,COC1O[C@@H]2O[C@@]3(C)CC[C@H]4[C@H](C)CC[C@@H]([C@H]1C)[C@@]24OO3 (stereo partly drawn),-11.8
12,COc1ccc2cc([C@H](C)C(=O)O)ccc2c1 [130714-L6],22.7
13,COC(=O)C1[C@H]2C[C@H]3c4[nH]c5ccccc5c4CCN3C[C@@H]2CC[C@@H]1O (stereo partly drawn),22.5
14,N=C(NCCCCCCNC(=N)NC(=N)Nc1ccc(Cl)cc1)NC(=N)Nc1ccc(Cl)cc1,63.6
15,O=C(O)c1ccccc1-c1c2cc(I)c(=O)c(I)c-2oc2c(I)c(O)c(I)cc12,66.4
16,COc1ccc2cc3[n+](cc2c1OC)CCc1cc2c(cc1-3)OCO2,29.8
17,NC[C@H](O)c1ccc(O)c(O)c1 [130720-L3],14.8
18,CC[C@@H]1OC(OC(c2c[nH]cn2)C(NC(=O)c2nc(C(CC(N)=O)NCC(N)C(N)=O)nc(N)c2C)C(=O)NC(C)C(O)C(C)C(=O)NC(C(=O)NCCc2nc(-c3nc(C(=O)NCCCCN=C(N)N)cs3)cs2)C(C)O)[C@@H](O[C@H]2O[C@H](CO)[C@@H](O)[C@H](OC(N)=O)[C@@H]2O)[C@@H](C)[C@@H]1C (stereo partly drawn),-5.83
19,COc1ccc(CC2c3cc(OC)c(OC)cc3CC[N+]2(C)CCC(=O)OCCCCCOC(=O)CC[N+]2(C)CCc3cc(OC)c(OC)cc3C2Cc2ccc(OC)c(OC)c2)cc1OC (stereo not drawn) [756849-L2],13.9
20,NC(=O)N1c2ccccc2C=Cc2ccccc21,6.46
21,Cc1c(C(N)=O)cc([N+](=O)[O-])cc1[N+](=O)[O-],20.6
22,Cc1c(N(C)C)c(=O)n(-c2ccccc2)n1C,29.7
23,Cc1cnc(C(=O)O)c[n+]1[O-],0.14
24,C[C@]12CCC3c4ccc(OS(=O)(=O)O)cc4CCC3C1CCC2=O (stereo partly drawn),-1.63
25,Cc1c(NC(=O)c2cccnc2)c(=O)n(-c2ccccc2)n1C,70.2
26,C=CCN1CC[C@]23c4c5ccc(O)c4OC2C(=O)CC[C@@]3(O)[C@H]1C5 (stereo partly drawn),29.3

row,SMILES,% Inhibition [%]
1,CO/N=C(\C(=O)N[C@@H]1C(=O)N2C(C(=O)O)=C(COC(N)=O)CS[C@H]12)c1ccco1,11.5
2,CC(=O)[C@@]1(O)CC[C@H]2[C@@H]3C[C@H](C)C4=CC(=O)C=C[C@]4(C)[C@@]3(F)[C@@H](O)C[C@@]21C,10.1
3,Nc1ccc(S(=O)(=O)O)cc1,31.3
4,CC(=O)Nc1ccc(C(=O)O)cc1,-20
5,CCN(C)C(=O)Oc1cccc([C@H](C)N(C)C)c1 [756883-L2],25.9
6,O=C(O)COC(=O)Cc1ccccc1Nc1c(Cl)cccc1Cl,-10.4
7,O=C(O)c1cccnc1Nc1cccc(C(F)(F)F)c1,25.3
8,C#C[C@]1(OC(C)=O)CCC2C3CCC4=C/C(=N/O)CCC4C3CC[C@@]21CC (stereo partly drawn),19.6
9,N=C(N)NCC1COC2(CCCCC2)O1 (stereo not drawn),21.2
10,CCCCN(CCCC)CC(O)c1cc(Cl)cc2c1-c1ccc(Cl)cc1/C2=C/c1ccc(Cl)cc1 (stereo not drawn),5.93
11,CCCCC[C@H](O)/C=C/[C@H]1[C@H](O)CC(=O)[C@@H]1CCCCCCC(=O)O [285959-L6],-5.58
12,O=C(O)C1CSCN1 (stereo not drawn),29
13,CC1OC1P(=O)(O)O (stereo not drawn) [131204-L2],12.9
14,CCN(CC)C(=O)C1(c2ccccc2)CC1CN (stereo not drawn),21.4
15,CC[C@H]1OC(=O)[C@H](C)[C@@H](O[C@H]2C[C@@](C)(OC)[C@@H](O)[C@H](C)O2)[C@H](C)[C@@H](O[C@@H]2O[C@H](C)C[C@H](N(C)C)[C@H]2O)[C@](C)(OC)C[C@@H](C)C(=O)[C@H](C)[C@@H](O)[C@]1(C)O,8.87
16,O=C(O)c1ccc[n+]([O-])c1,20.7
17,CC(C)/N=C(N)/N=C(\N)Nc1ccc(Cl)cc1 [131550-L3],10.7
18,CC(=O)Oc1cc(C(C)C)c(OCCN(C)C)cc1C,24.8
19,CO[C@@H]1[C@@H](O[C@@H]2O[C@H](C)[C@@H](O[C@H]3C[C@@](C)(O)[C@H](O)[C@H](C)O3)[C@H](N(C)C)[C@H]2O)[C@@H](CC=O)C[C@@H](C)[C@@H](O[C@H]2CC[C@H](N(C)C)[C@@H](C)O2)/C=C/C=C/C[C@H](C)OC(=O)C[C@H]1O,4.48
20,CC(=O)Nc1c(I)c(C(=O)N[C@H]2C(O)O[C@H](CO)[C@@H](O)[C@@H]2O)c(I)c(N(C)C(C)=O)c1I (stereo partly drawn),8.04
21,CC(=O)/N=c1\sc(S(N)(=O)=O)nn1C,11.1
22,C[C@H]1CN(C[C@H](Cc2ccccc2)C(=O)NCC(=O)O)CC[C@@]1(C)c1cccc(O)c1,13.2
23,Cc1ncc([N+](=O)[O-])n1CC(C)O (stereo not drawn),35.8
24,C[C@]12CCC3c4ccc(O)cc4CCC3C1CCC2=O (stereo partly drawn),-7.91
25,CCC(=O)O[C@H]1[C@H](O[C@@H]2[C@@H](C)[C@H](O[C@H]3C[C@@](C)(OC)[C@@H](O)[C@H](C)O3)[C@@H](C)C(=O)O[C@H](CC)[C@@](C)(O)[C@H](O)[C@@H](C)C(=O)[C@H](C)C[C@@]2(C)O)O[C@H](C)C[C@@H]1N(C)C,4.56
26,Cc1ccccc1C(OCCN(C)C)c1ccccc1 (stereo not drawn),-5.39

# Reference: PMC6212833
